The source of these data is PubChem BioAssay (NCATS).

Inconclusive results are not listed. Calls of active or inactive are those of the source. The call rests on the fitted dose curve; in most records, active means well fitted inhibition curve with a large enough effect; inconclusive means small, poorly fitted or top-dose-only effect; inactive means flat fitted curve, though single readings scatter.
On the % scale 0 is the no-effect control and ±100 the full control effect; potency means the concentration at half of the fitted maximal effect.

A short description of this experiment: P-glycoprotein substrates identified in KB-8-5-11 adenocarcinoma cell line, qHTS therapeutic library screen (AID 1346987). Further: nearly all actives have a fitted effect of over 65% in size. To be noted: KB-8-5-11 (P-gp overexpressing) viability, CellTiter-Glo, 72 h; series mostly up to 44.5 µM; activity change, negative = cytotoxicity: at the top concentration. The essentials: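 Luminescence from CellTiter-Glo, read 5 min after addition, quantified survival of KB-8-5-11 (P-gp-overexpressing) cells exposed to compounds for 72 h. AC50 was derived from concentration-response curves.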
(qHTS replaces the single test concentration by a dilution series.)
Consider `O=C(Nc1ccc(C(=O)O)c(O)c1)c1ccccc1`, for which the “activity change, negative = cytotoxicity” value is 7.88% (inactive).
For `CC1(C)[C@@H](O)CC[C@]2(C)[C@H]3C(=O)C=C4[C@@H]5C[C@@](C)(C(=O)O)CC[C@]5(C)CC[C@@]4(C)[C@]3(C)CC[C@@H]12`, the Potency result was “inactive”.
In the case of `COc1cc(/C=C/C(=O)CC(=O)/C=C/c2ccc(O)c(OC)c2)ccc1O`, the “activity change, negative = cytotoxicity” value was 2.12% (inactive).
As to `CC1(C)S[C@@H]2[C@H](NC(=O)[C@H](N)c3ccc(O)cc3)C(=O)N2[C@H]1C(=O)O`, the Potency entry was “inactive”.
Still for that read-out and setting: next, `CC1(C)[C@@H](O[C@H]2O[C@H](C(=O)O)[C@@H](O)[C@H](O)[C@H]2O[C@@H]2O[C@H](C(=O)O)[C@@H](O)[C@H](O)[C@H]2O)CC[C@]2(C)[C@H]3C(=O)C=C4[C@@H]5C[C@@](C)(C(=O)O)CC[C@]5(C)CC[C@@]4(C)[C@]3(C)CC[C@@H]12`: “inactive”; `CC[C@H]1OC(=O)[C@H](C)[C@@H](O[C@H]2C[C@@](C)(OC)[C@@H](O)[C@H](C)O2)[C@H](C)[C@@H](O[C@@H]2O[C@H](C)C[C@H](N(C)C)[C@H]2O)[C@](C)(O)C[C@@H](C)C(=O)[C@H](C)[C@@H](O)[C@]1(C)O`: “inactive”.
Still for that read-out and setting: next, `C[C@H](O)[C@H](O)[C@H]1CNc2nc(N)[nH]c(=O)c2N1`: “inactive”; `CC1(C)C[C@@H]1C(=O)N/C(=C\CCCCSC[C@H](N)C(=O)O)C(=O)O`: “inactive”.
Regarding `COc1cc(NC(C)CCCN)c2ncccc2c1` (stereo not drawn), the “activity change, negative = cytotoxicity” value was 3.03% [at 17.3 µM] (inactive).
Same read-out and setting: next, `CC[C@H]1OC(=O)[C@H](C)C(=O)[C@H](C)[C@@H](O[C@@H]2O[C@H](C)C[C@H](N(C)C)[C@H]2O)[C@](C)(OC)C[C@@H](C)C(=O)[C@H](C)[C@H]2N(CCCCn3cnc(-c4cccnc4)c3)C(=O)O[C@]12C`: 0.741% (inactive); `COc1cc(CNC(=O)CCCC/C=C/C(C)C)ccc1O`: 3.43% (inactive); `O=C(O)Cc1ccc(-c2ccccc2)cc1`: 12.4% [at 17.3 µM] (inactive).
On to `CN1CC(=O)N/C1=N/C(=O)Nc1cccc(Cl)c1`, for which the Potency result was “inactive”.
As to `CN(C)[C@@H]1C(=O)C(C(=O)NCN2CCCC2)=C(O)[C@@]2(O)C(=O)C3=C(O)c4c(O)cccc4[C@@](C)(O)C3C[C@@H]12` (stereo partly drawn), the “activity change, negative = cytotoxicity” value was -1.3% [at 17.3 µM] (inactive).
In the case of `C=CCN1C(=O)C(CC(C)C)NC1=S` (stereo not drawn), the Potency result was “inactive”.
In the case of `O=C(O)c1cc(O)c(O)c(O)c1`, the “activity change, negative = cytotoxicity” value was 1.92% (inactive).
As to `c1ccc2sc(SN3CCOCC3)nc2c1`, the “activity change, negative = cytotoxicity” value was -2.38% (inactive).
Take `O=C(O)[C@H](O)[C@@H](O)[C@H](O)[C@H](O)CO`: the Potency entry is “inactive”.
Regarding `Cc1onc(-c2c(F)cccc2Cl)c1C(=O)N[C@@H]1C(=O)N2[C@@H]1SC(C)(C)[C@@H]2C(=O)O`, the Potency entry was “inactive”.
The same measure, in the same setting: next, `CCCOC(=O)c1ccc(O)cc1`: “inactive”.
As to `CCCCCCOc1ccccc1C(N)=O`, the Potency is 18.4 µM (active).
`CCCCCCCCCCCCCCCC(=O)OC(C)C`: the “activity change, negative = cytotoxicity” value is -0.889% (inactive).
For the molecule `CO/N=C(\C(=O)N[C@@H]1C(=O)N2C(C(=O)O)=C(COC(C)=O)CS[C@H]12)c1csc(N)n1` (stereo in doubt), the “activity change, negative = cytotoxicity” value is -5.45% (inactive).
